Test results reported in PubChem BioAssay (Tox21).
Results filed as inconclusive are left out. Calls of active or inactive are those of the source. Unless noted, calls follow the shape of the dose curve; as a rule, active = well fitted curve in the direction sought with a large enough effect in the repeat runs; inconclusive = weak or mixed curves; inactive = no such curve, though single readings can be large; an effect the other way counts as inactive or inconclusive.

Experiments:
[1] = A CellTox Green Cytotoxicity Assay to monitor cytotoxicity in HepG2 cells - 24 hour (AID 1224878); also: nearly all actives have a fitted effect of over 45% in size
In short: (§1)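 HepG2 cells were seeded together with the CellTox Green dye at 600 cells/well, left 5 h at 37 C/5% CO2, then given compounds in DMSO. Fluorescence from dye bound to dead-cell DNA was read repeatedly over 40 h of treatment at 37 C.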

[2] = A CellTox Green Cytotoxicity Assay to monitor cytotoxicity in HepG2 cells - 40 hour (AID 1224879); also: nearly all actives have a fitted effect of over 40% in size
In short: as §1

[3] = qHTS RealTime-Glo MT Cell Viability Assay in HEK293 cells - 0 hour (AID 1224880); also: top concentration of the series differs between compounds; nearly all actives have a fitted effect of over 45% in size
In short: (§2)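 HEK293 cells mixed with RealTime-Glo reagents (NanoLuc plus cell-permeant prosubstrate) at 600 cells/well, preincubated 5 h at 37 C/5% CO2, then given 23 nL compound in DMSO. Nonlytic luminescence from viable cells was read at 0, 8, 16, 24, 32 and 40 h.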

[4] = A CellTox Green Cytotoxicity Assay to monitor cytotoxicity in HEK293 cells - 32 hour (AID 1224881); also: nearly all actives have a fitted effect of over 40% in size
In short: (§3)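 HEK293 cells premixed with CellTox Green dye were seeded at 600 cells/well and left 5 h at 37 C/5% CO2 before pin transfer of 23 nL compound in DMSO. Fluorescence from dye bound to dead-cell DNA was read during 40 h treatment.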

[5] = A CellTox Green Cytotoxicity Assay to monitor cytotoxicity in HepG2 cells - 0 hour (AID 1224882); also: nearly all actives have a fitted effect of over 35% in size
In short: as §1

[6] = A CellTox Green Cytotoxicity Assay to monitor cytotoxicity in HepG2 cells - 32 hour (AID 1224883); also: nearly all actives have a fitted effect of over 50% in size
In short: as §1

[7] = A CellTox Green Cytotoxicity Assay to monitor cytotoxicity in HEK293 cells - 8 hour (AID 1224884); also: nearly all actives have a fitted effect of over 35% in size
In short: as §3

[8] = qHTS RealTime-Glo MT Cell Viability Assay in HepG2 cells - 16 hour (AID 1224885); also: nearly all actives have a fitted effect of over 50% in size
In short: (§4)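 Tox21 10K library screened in qHTS format on HepG2 cells carrying RealTime-Glo reagents. Compounds were added after a 5 h preincubation, and the luminescent signal from continuous culture was measured repeatedly during 40 h treatment.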

[9] = qHTS RealTime-Glo MT Cell Viability Assay in HEK293 cells - 24 hour (AID 1224886); also: top concentration of the series differs between compounds; nearly all actives have a fitted effect of over 50% in size
In short: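 Luminescence generated by NanoLuc from substrate produced by living HEK293 cells served as the viability signal. Each value reflects the reading at its stated time point during continuous 40 h compound exposure at 37 C.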

[10] = qHTS RealTime-Glo MT Cell Viability Assay in HEK293 cells - 8 hour (AID 1224887); also: top concentration of the series differs between compounds; nearly all actives have a fitted effect of over 50% in size
In short: as §2

[11] = A CellTox Green Cytotoxicity Assay to monitor cytotoxicity in HEK293 cells - 16 hour (AID 1224888); also: nearly all actives have a fitted effect of over 35% in size
In short: as §3

[12] = qHTS RealTime-Glo MT Cell Viability Assay in HepG2 cells - 0 hour (AID 1224889); also: nearly all actives have a fitted effect of over 50% in size
In short: as §4

[13] = A CellTox Green Cytotoxicity Assay to monitor cytotoxicity in HepG2 cells - 8 hour (AID 1224890); also: nearly all actives have a fitted effect of over 45% in size
In short: as §1

[14] = qHTS assay to identify small molecule antagonists of the estrogen receptor alpha (ER-alpha) signaling pathway using the BG1 cell line in the presence of 0.1 nM 17-beta-estradiol - cell viability counter screen (AID 1259241); also: nearly all actives have a fitted effect of over 40% in size
In short: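 Viability in VM7Luc4E2 cells after 22 hr compound exposure under 0.1 nM 17beta-estradiol stimulation, by CellTiter-Fluor.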

[15] = qHTS assay to identify small molecule antagonists of the androgen receptor (AR) signaling pathway using the MDA cell line in the presence of 0.5 nM R1881 - cell viability counter screen (AID 1259242); also: nearly all actives have a fitted effect of over 45% in size
In short: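 MDA-kb2 cells (human breast carcinoma, stably carrying MMTV-luciferase reporter) were exposed to compounds with 0.5 nM R1881 (final) for 16 hr at 37C, 0% CO2; viability then read as live-cell protease fluorescence (CellTiter-Fluor, 30 min) in the same wells.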

[16] = qHTS assay to identify small molecule phospholipidosis (PLD) inducers (AID 1259344; active = well fitted curve in the direction sought with a large enough effect; an effect the other way counts as inactive or inconclusive)
In short: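 Phospholipidosis is scored by imaging LipidTOX-stained pits in HepG2 cells exposed to compound for 24 h at 37 C; pit counts and integrated intensities per well and per cell serve as outputs.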

[17] = qHTS assay to identify small molecule HDAC inhibitors (AID 1259364)
In short: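 Wild-type HCT-116 cells were plated overnight, exposed to compounds for 2 h at 37 °C, then given HDAC-Glo class I/II luminogenic reagent for 30 min at room temperature before luminescence was read.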

[18] = qHTS assay to identify small molecule HDAC inhibitors - cell viability counter screen (AID 1259365)
In short: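 Cytotoxicity was gauged in wild-type HCT-116 cells after a brief 2hr treatment with DMSO-dissolved compounds at 37C and 5% CO2, using CellTiter-Glo luminescence developed for 30min at room temperature.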

[19] = molecular target: Estrogen receptor (Homo sapiens) (UniProt P03372); assay: qHTS assay to identify small molecule antagonists of the estrogen receptor alpha (ER-alpha) signaling pathway using the BG1 cell line in the presence of 0.1 nM 17-beta-estradiol (AID 1259244); also: nearly all actives have a fitted effect of over 50% in size
Chain of Estrogen receptor (Homo sapiens) (P03372 whole entry, looked up): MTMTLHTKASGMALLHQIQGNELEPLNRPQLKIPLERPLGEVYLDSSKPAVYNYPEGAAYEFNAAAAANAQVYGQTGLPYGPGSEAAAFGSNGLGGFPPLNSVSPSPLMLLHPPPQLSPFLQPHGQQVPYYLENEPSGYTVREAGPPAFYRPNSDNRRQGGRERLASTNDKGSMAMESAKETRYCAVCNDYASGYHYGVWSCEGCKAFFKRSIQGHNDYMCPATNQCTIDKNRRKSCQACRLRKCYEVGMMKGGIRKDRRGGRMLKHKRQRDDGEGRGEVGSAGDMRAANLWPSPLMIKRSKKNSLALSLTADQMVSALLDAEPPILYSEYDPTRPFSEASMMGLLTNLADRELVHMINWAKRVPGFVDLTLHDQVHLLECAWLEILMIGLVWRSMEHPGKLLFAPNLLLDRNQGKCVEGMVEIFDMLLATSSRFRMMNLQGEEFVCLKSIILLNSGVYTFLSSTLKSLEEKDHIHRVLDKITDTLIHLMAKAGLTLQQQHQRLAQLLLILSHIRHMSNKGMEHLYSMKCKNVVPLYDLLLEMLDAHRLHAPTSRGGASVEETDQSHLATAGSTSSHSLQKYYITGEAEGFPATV
In short: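 VM7Luc4E2 cells (endogenous full-length ER-alpha, stable 4xERE-luciferase) were grown 5 days in phenol red-free medium with charcoal-stripped FBS, then exposed 22 h at 37C to compounds plus 0.1 nM (final) 17beta-estradiol; ONE-Glo luminescence read-out.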

[20] = molecular target: Androgen receptor (Homo sapiens) (UniProt P10275); assay: qHTS assay to identify small molecule antagonists of the androgen receptor (AR) signaling pathway using the MDA cell line in the presence of 0.5 nM R1881 (AID 1259243); also: nearly all actives have a fitted effect of over 50% in size
Chain of Androgen receptor (Homo sapiens) (P10275 whole entry, looked up): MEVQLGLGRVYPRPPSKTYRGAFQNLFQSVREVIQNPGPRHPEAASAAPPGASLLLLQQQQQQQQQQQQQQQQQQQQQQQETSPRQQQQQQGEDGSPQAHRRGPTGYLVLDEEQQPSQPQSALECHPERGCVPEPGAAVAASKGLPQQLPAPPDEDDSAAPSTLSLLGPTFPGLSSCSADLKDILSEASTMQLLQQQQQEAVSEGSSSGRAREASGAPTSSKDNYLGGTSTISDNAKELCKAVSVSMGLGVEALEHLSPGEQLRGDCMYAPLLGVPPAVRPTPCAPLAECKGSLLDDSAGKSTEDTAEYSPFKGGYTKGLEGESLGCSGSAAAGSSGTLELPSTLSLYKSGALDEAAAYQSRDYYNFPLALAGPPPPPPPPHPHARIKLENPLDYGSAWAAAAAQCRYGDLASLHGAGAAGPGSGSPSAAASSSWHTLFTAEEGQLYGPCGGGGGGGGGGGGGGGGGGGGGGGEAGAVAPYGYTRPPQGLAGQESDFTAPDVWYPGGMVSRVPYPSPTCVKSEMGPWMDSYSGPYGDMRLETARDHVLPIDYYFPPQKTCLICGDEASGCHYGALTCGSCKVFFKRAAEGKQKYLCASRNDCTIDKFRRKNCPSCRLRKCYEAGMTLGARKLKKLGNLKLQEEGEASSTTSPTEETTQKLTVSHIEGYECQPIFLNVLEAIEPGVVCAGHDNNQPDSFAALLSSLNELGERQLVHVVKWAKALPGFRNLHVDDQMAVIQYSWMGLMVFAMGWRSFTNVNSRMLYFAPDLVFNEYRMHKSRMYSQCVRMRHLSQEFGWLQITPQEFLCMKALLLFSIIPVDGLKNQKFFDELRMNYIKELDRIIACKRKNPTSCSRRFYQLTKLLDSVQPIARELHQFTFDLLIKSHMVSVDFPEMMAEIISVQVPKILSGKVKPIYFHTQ
In short: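 MDA-kb2 human breast carcinoma cells carrying an MMTV-luciferase reporter (AR- and GR-responsive) were plated, rested 5 hr at 37C, dosed with compounds, then stimulated with 0.5 nM R1881 (final) for 16 hr; luminescence was read after ONE-Glo.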

Measured: Potency

O=C(O)P(=O)(O)O
not listed: [19] | [20]
inactive: all other assays above

CCCc1ccc(O)c(OC)c1
not listed: [16] | [17] | [20]
inactive: all other assays above

O=S(=O)(O)c1cc(I)c(O)c2ncccc12
not listed: [17] | [19] | [20]
inactive: all other assays above

CCCCCCCCCCCBr
not listed: [16] | [20]
inactive: all other assays above

C=CC(=O)OCC[N+](C)(C)C
not listed: [16] | [20]
inactive: all other assays above

C=CCOC(=O)CCCCCCCC
not listed: [16] | [20]
inactive: all other assays above

Cc1nc2ccc(Cl)cc2[nH]1
not listed: [16] | [17] | [20]
inactive: all other assays above

Cc1ccccc1C#N
not listed: [16] | [18] | [20]
inactive: all other assays above

COc1ccccc1N1CCN(CC(O)COc2cc(OC)c(OC)c(OC)c2)CC1 (stereo unspecified)
not listed: [16] | [20]
inactive: all other assays above

NC(=O)CC[C@@H](N)C(=O)O
not listed: [17] | [19] | [20]
inactive: all other assays above

CC(C)OCCO
not listed: [16] | [18] | [19] | [20]
inactive: all other assays above

O=C(O)CCCCCCCCCC(=O)O
not listed: [15] | [16]
inactive: all other assays above

N#Cc1ccccc1C#N
not listed: [15] | [16] | [18]
inactive: all other assays above

Cc1cccc(N)n1
not listed: [16] | [19] | [20]
inactive: all other assays above

C=CCCCCCCCCOC(C)=O
not listed: [16] | [19] | [20]
inactive: all other assays above

CN(C)CCc1c[nH]c2ccc(C[C@H]3COC(=O)N3)cc12
not listed: [15] | [19] | [20]
inactive: all other assays above

Cc1ccc(O)c(C(=O)c2ccccc2)c1
not listed: [16] | [19] | [20]
inactive: all other assays above

CC(C)(O)CCCC1=CCC(C=O)CC1 (stereo unspecified)
not listed: [16] | [19] | [20]
inactive: all other assays above
